In PubChem BioAssay (Tox21) one finds Potency and activation data, which are given here for 23 molecules.

Test [1] can be described thus: qHTS assay to identify aromatase inhibitors - cell viability counter screen (AID 743084).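 Further: cells stimulated with testosterone during compound exposure; nearly all actives have a fitted effect of over 55% in size.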 Further: potency means the concentration at half of the fitted maximal effect. In general terms: Quantitative high-throughput screening tests each substance at several concentrations.
Test [2] addresses Aryl hydrocarbon receptor (Homo sapiens) (UniProt P35869). In words: qHTS assay to identify small molecule that activate the aryl hydrocarbon receptor (AhR) signaling pathway (AID 743085). Further: nearly all actives have a fitted effect of over 15% in size. Further: potency means the concentration at half of the fitted maximal effect.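 On activation: HG2L7.5c1 human HepG2 liver cells with stably integrated DRE-driven firefly reporter; series mostly up to about 70 µM.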 An outline of the steps: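 Measured in HG2L7.5c1 cells: CellTiter-Fluor signal (30 min incubation, 37C) for viability, then luciferase luminescence (30 min, room temperature). Compound contact time was 24 h at 37C, following a 5 h pre-incubation.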

Test [3] can be described thus: qHTS assay to identify small molecule that activate the aryl hydrocarbon receptor (AhR) signaling pathway - cell viability counter screen (AID 743086). Further: nearly all actives have a fitted effect of over 45% in size. Further: potency means the concentration at half of the fitted maximal effect. An outline of the steps: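 HepG2-AhR-luc (HG2L7.5c1) cells, 4000/well, were preincubated 5 h at 37C, exposed to compound in qHTS format for 24 hr at 37C, then given CellTiter-Fluor for 30 min; viability was read as fluorescence in the reporter wells.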

In test [4] the target is Peroxisome proliferator-activated receptor gamma (Homo sapiens) (UniProt P37231). In words: qHTS assay to identify small molecule agonists of the peroxisome proliferator-activated receptor gamma (PPARg) signaling pathway (AID 743094; active means well fitted activation curve with a large enough effect in the signal ratio in the repeat runs, not every such curve was filed as active; the % refers to the signal ratio). Summed up: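 HEK293H PPARg-bla cells, 5 h settle at 37C/5% CO2; compound (DMSO) 17 h, 37C; B/G FRET substrate 1 h RT; fluorescence intensity read-out. qHTS format.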
Chain of Peroxisome proliferator-activated receptor gamma (Homo sapiens) (P37231 whole entry, looked up): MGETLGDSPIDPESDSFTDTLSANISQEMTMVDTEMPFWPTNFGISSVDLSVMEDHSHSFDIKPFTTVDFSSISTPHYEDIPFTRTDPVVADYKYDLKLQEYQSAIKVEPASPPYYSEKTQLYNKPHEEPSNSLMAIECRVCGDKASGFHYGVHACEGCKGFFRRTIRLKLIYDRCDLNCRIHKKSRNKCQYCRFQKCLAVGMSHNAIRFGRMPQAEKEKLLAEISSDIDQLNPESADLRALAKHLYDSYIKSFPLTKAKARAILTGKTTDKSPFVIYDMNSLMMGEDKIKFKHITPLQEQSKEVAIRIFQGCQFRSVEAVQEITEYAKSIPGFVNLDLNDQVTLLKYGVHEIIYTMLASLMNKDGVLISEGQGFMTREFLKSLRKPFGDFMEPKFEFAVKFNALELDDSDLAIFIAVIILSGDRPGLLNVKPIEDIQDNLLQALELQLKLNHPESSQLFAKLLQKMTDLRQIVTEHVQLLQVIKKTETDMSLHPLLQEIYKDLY

Test [5] shares this target. In words: qHTS assay to identify small molecule antagonists of the peroxisome proliferator-activated receptor gamma (PPARg) signaling pathway (AID 743191; calls by dose curve; further: nearly all actives have a fitted effect of over 30% in size; further: potency means the concentration at half of the fitted maximal effect). An outline of the steps:
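GeneBLAzer PPARg UAS-bla HEK293H cells carrying a UAS-driven beta-lactamase reporter were plated at 3000 cells/well, preincubated 5 h at 37C, then given compound for 17 h at 37C; LiveBLAzer B/G FRET substrate was read after 1 h at room temperature.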

A short description of test [6]: qHTS assay to identify small molecule antagonists of the peroxisome proliferator-activated receptor gamma (PPARg) signaling pathway - cell viability counter screen (AID 743194). Further: nearly all actives have a fitted effect of over 55% in size. As to conditions: Potency: co-treated with 50 nM rosiglitazone unless noted. An outline of the steps:
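PPARg-UAS-bla HEK293H cells were plated, rested 5 h at 37 C, then treated with compounds plus rosiglitazone (50 nM final) for 17 h at 37 C; viability was then read by CellTiter-Glo luminescence after 30 min at room temperature.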

Test [7] is described as follows: qHTS assay for small molecule agonists of the antioxidant response element (ARE) signaling pathway - cell viability counter screen (AID 743203; calls by dose curve; further: nearly all actives have a fitted effect of over 55% in size). An outline of the steps: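 Luminescence read-out (CellTiter-Glo, 30 min at room temperature) measured cell viability in the same wells as the ARE beta-lactamase reporter. HepG2 ARE-bla cells were treated with compounds for 16 hrs at 37C/5% CO2.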

A short description of test [8]: qHTS assay for small molecule activators of the heat shock response signaling pathway - cell viability counter screen (AID 743209). Further: nearly all actives have a fitted effect of over 50% in size. An outline of the steps: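 HSE-bla HeLa; 1500 cells/well; overnight 37 C, 5% CO2; compound 5 h 37 C; LiveBLAzer B/G substrate 2.5 h RT; CellTiter-Glo 30 min RT; luminescence.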
The nature of test [9]: qHTS assay for small molecule activators of the heat shock response signaling pathway (AID 743210; active means well fitted activation curve with a large enough effect in the signal ratio in the repeat runs, with a control signal flat, not every such curve was filed as active; the % refers to the signal ratio; further: series mostly up to about 63 µM). Summed up: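 Heat shock element–beta-lactamase HeLa reporter cells; qHTS with compounds for 5 h at 37 C; detection by FRET substrate fluorescence after 2.5 h at RT.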
A short description of test [10]: qHTS assay for small molecule agonists of the antioxidant response element (ARE) signaling pathway (AID 743202; active means well fitted activation curve with a large enough effect in the signal ratio in the repeat runs, not every such curve was filed as active; the % refers to the signal ratio; further: potency means the concentration at half of the fitted maximal effect). An outline of the steps: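 Following a 16 h, 37 C exposure of reporter HepG2 cells (ARE-driven beta-lactamase, 2,000 cells/well) to compounds, FRET substrate was applied for 2 h at room temperature and fluorescence intensity recorded.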

Values joined by “and” are separate entries in the source; they are usually repeats but may differ in a detail not shown here. Equal entries are not always repeated. Results filed as inconclusive are left out. Values without a mark were called inactive. Active and inactive are the calls of the source. Unless noted, the call rests on the fitted dose curve; in most records, active means well fitted curve in the direction sought with a large enough effect in the repeat runs; inconclusive means weak or mixed curves; inactive means no such curve, though single readings can be large; an effect the other way counts as inactive or inconclusive.
On the % scale 0 is the no-effect control and ±100 the full control effect.

Chain of Aryl hydrocarbon receptor (Homo sapiens) (P35869 whole entry, looked up): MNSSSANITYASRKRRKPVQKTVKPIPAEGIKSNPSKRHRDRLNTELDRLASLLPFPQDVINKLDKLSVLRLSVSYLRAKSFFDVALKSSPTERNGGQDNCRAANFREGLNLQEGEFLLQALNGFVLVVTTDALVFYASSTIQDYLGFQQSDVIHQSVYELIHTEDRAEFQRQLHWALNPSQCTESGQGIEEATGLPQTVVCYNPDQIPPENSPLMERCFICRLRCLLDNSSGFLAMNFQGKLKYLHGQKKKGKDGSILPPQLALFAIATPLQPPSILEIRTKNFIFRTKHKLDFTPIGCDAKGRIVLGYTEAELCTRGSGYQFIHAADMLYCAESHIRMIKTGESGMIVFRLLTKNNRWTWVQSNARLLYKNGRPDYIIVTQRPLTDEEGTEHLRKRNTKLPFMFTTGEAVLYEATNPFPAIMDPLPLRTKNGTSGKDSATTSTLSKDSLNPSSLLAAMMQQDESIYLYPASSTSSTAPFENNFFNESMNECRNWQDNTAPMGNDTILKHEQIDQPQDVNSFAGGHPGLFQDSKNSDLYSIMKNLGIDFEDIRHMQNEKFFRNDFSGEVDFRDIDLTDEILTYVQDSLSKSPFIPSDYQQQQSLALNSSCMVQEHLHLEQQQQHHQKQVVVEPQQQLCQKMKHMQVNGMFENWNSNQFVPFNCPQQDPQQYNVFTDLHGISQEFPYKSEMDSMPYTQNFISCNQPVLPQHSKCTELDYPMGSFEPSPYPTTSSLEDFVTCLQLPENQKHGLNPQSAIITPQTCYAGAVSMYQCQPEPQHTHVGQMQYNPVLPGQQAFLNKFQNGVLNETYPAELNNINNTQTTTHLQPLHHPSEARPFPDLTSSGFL

As for `NC(=O)CN1CCCC1=O`, the Potency result in test [1], in [2], in test [3], in test [4], in test [5] and in test [6] was “inactive” throughout. In addition, the Potency result in [7], in [8] and in [9] was “inactive” throughout.
On to `CC(C)COC(=O)c1ccccc1C(=O)OCC(C)C`, for which the Potency entry in [1], in [2], in test [3], in test [4], in test [5] and in test [6] was “inactive” each time. For the same molecule, the Potency result in test [10], in [7], in [8] and in [9] was “inactive” each time.
In the case of `CCNc1nc(Cl)nc(NC(C)(C)C#N)n1`, the Potency result in [1], in [2], in test [3], in [4], in test [5] and in test [6] was “inactive” in each case. Besides, the Potency result in test [10], in [7] and in test [8] was “inactive” in each case.
Consider `CC1(C)C(C(=O)OC(C#N)c2cccc(Oc3ccccc3)c2)C1(C)C` (stereo not given), for which the Potency result in test [1], in [2], in test [3], in test [4], in [5] and in test [6] was “inactive” throughout. Further, the Potency entry in test [7], in test [8] and in test [9] was “inactive” throughout.
For the molecule `Brc1ccc(Br)cc1`, the Potency result in test [1], in test [2], in test [3], in [4], in test [5] and in test [6] was “inactive” in each case. Moreover, the Potency result in test [10], in test [7] and in test [8] was “inactive” each time.
Take `CCOS(=O)(=O)OCC`: the Potency entry in [1], in test [2], in test [3], in test [4], in test [5] and in [6] was “inactive” each time. The Potency entry in test [10], in test [7] and in test [8] was “inactive” in each case.
For `CC(C)CON=O`, the Potency result in [1], in [2], in [3], in [4], in test [5] and in [6] was “inactive” each time. Also, the Potency result in test [7], in test [8] and in test [9] was “inactive” in each case.
As for `CCOP(=O)(OCC)OCC`, the Potency entry in test [1], in test [2], in test [3], in test [4], in test [5] and in test [6] was “inactive” in each case. The Potency result in test [7], in [8] and in test [9] was “inactive” in each case.
`[CH3][Sn]([Cl])([Cl])[Cl]`: the Potency result in test [1], in test [2], in [3], in test [4], in test [5] and in test [6] was “inactive” in each case. Further, the Potency entry in test [7], in test [8] and in [9] was “inactive” each time.
With `ClC(Cl)(Cl)Br`, the Potency result in test [1], in test [2], in [3], in [4], in test [5] and in test [6] was “inactive” in each case. The Potency entry in [7] and in [8] was “inactive” throughout. The activation in test [9] is -1.07% [at 13.2 µM].
`Cn1c(-c2ccccc2)cc(-c2ccccc2)[n+]1C`: the Potency entry in [1], in test [2], in test [3], in [4], in [5] and in test [6] was “inactive” each time. Moreover, the Potency result in test [7] and in test [8] was “inactive” each time.
Consider `Oc1ccc(Cl)cc1Cl`, for which the Potency result in test [1], in [2], in test [3], in test [4], in test [5] and in test [6] was “inactive” throughout. For the same molecule, the Potency entry in test [7], in test [8] and in test [9] was “inactive” each time.
Take `CC(C)=CC1C(C(=O)OCN2C(=O)C3=C(CCCC3)C2=O)C1(C)C` (stereo not given): the Potency entry in [1], in [2], in [3], in test [4], in test [6] and in test [7] was “inactive” in each case. In addition, in [8], the Potency result was “inactive”. Further, the Potency in test [5] was 11.9 µM (active).
Regarding `O=P(OCCCl)(OCCCl)OCCCl`, the Potency entry in test [1], in test [2], in test [3], in test [4], in test [5] and in test [6] was “inactive” throughout. Besides, the Potency result in [7], in [8] and in test [9] was “inactive” in each case.
Consider `CC1=C(C(=O)Nc2ccccc2)SCCO1`, for which the Potency entry in test [1], in test [3], in [4], in test [5], in [6] and in test [7] was “inactive” throughout. The Potency result in [8] and in test [9] was “inactive” throughout. Also, the Potency in test [2] is 27.8 µM (active) and 24.3 µM (active).
For the molecule `O=NN1CCOCC1`, the Potency entry in test [1], in test [2], in test [3], in test [4], in test [5] and in test [6] was “inactive” in each case. Moreover, the Potency entry in test [10], in [7], in test [8] and in test [9] was “inactive” each time.
As for `ClCc1ccccn1`, the Potency entry in test [1], in test [2], in test [3], in test [4], in test [5] and in test [6] was “inactive” throughout. Further, the Potency entry in [7], in [8] and in test [9] was “inactive” each time.
As to `Nc1ccc([N+](=O)[O-])cc1N`, the Potency in test [1] was 30.6 µM (active); in [2] it was 61.1 µM (active); in test [3], 27.3 µM (active) and 30.6 µM (active); in test [10], 968 nM (active). In addition, the Potency result in test [4], in test [5], in test [6], in test [7] and in [8] was “inactive” each time.
For the molecule `O=NN(c1ccccc1)c1ccccc1`, the Potency entry in [1], in test [2], in test [3], in test [4], in [5] and in [6] was “inactive” each time. The Potency result in [10], in test [7], in test [8] and in test [9] was “inactive” in each case.
On to `CN(C)P(=O)(N(C)C)N(C)C`, for which the Potency result in test [1], in test [2], in test [3], in test [4], in test [5] and in test [6] was “inactive” in each case. Besides, the Potency result in test [10], in [7], in test [8] and in test [9] was “inactive” throughout.
For the molecule `O=C1CCCO1`, the Potency result in [1], in test [2], in test [3], in [4], in [5] and in test [6] was “inactive” throughout. Also, the Potency entry in test [10], in test [7], in [8] and in test [9] was “inactive” each time.
With `CC(C)Nc1nc(Cl)nc(NC(C)C)n1`, the Potency entry in test [1], in test [2], in [3], in [4], in test [5] and in [6] was “inactive” each time. Also, the Potency result in test [7], in test [8] and in test [9] was “inactive” throughout.
For the molecule `COc1ccc(C=O)cc1OC`, the Potency result in test [1], in [2], in test [3], in [4], in test [5] and in test [6] was “inactive” in each case. For the same molecule, the Potency result in [7], in test [8] and in test [9] was “inactive” each time.
